Rab9 prom act: activators of Rab9 promoter; Potency, µM (doses to about 9.22 µM), actives largely listed as activators; actives 2.8% (n = 320,000); AID 485297; Huh7 Rab9 promoter-luciferase reporter, luminescence, 24 h; note: nearly all actives have a fitted effect of over 60% in size
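Stable Rab9-luc Huh7, 1500 cells/well, 2 h settle; cmpd in DMSO, 24 h, 37 °C/5% CO2; luciferase reagent 10 min RT; luminescence.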
SMN2 splice enh: SMN2 splice variant enhancement; Potency, µM (series often up to 46.1 µM), hits mostly activators; HEK293 SMN2-luciferase splicing reporter, luminescence, 30-36 h; AID 1458; actives 2.8% (n = 210,000); note: nearly all actives have a fitted effect of over 55% in size
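HEK293 cells carry an SMN2 minigene-luciferase reporter in which exon 7 inclusion puts luciferase in frame. Cells were seeded at 2000 cells/well, attached for 10-12 hours, then exposed to compounds for 30-36 hours at 37C before ONE-Glo luminescence.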
NPC1 promoter act: activates the NPC1 promoter | Huh7 NPC1 promoter luciferase reporter, 24 h | Potency, µM (doses to about 9.22 µM), most hits filed as activators | actives 2.4% (n = 320,000) | AID 485313; note: nearly all actives have a fitted effect of over 60% in size
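Compounds in DMSO were transferred onto Huh7 NPC1-luciferase reporter cells pre-incubated 2 h; after 24 h at 37 °C, Amplite reagent was dispensed and luminescence recorded 10 min later.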
Luc counter: Kinase-Glo luciferase inhibition (counter-screen); actives 0.28% (n = 200,000); Kinase-Glo luciferase, ATP luminescence, 8 min; Q27757; Potency, µM (highest dose often 38.3 µM), hits mostly inhibitors; AID 1379; note: nearly all actives have a fitted effect of over 60% in size
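Substrate mix (final 50 mM imidazole pH 7.2, 50 mM KCl, 7 mM MgCl2, 10 uM ATP, 0.01% Tween 20, 0.05% BSA) plus pin-tool compound, then Kinase-Glo detection mix; 8 min ambient, luminescence read.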
FLuc counter: counter-screen for miR-21 project: firefly luciferase inhibitors or activators. purified FLuc, Km substrates, luminescence inhibition. actives 6.9% (n = 360,000). Potency, µM (top dose mostly 57.5 µM), hits mostly inhibitors. P08659; note: nearly all actives have a fitted effect of over 55% in size
Target sequence (P08659 whole entry, looked up): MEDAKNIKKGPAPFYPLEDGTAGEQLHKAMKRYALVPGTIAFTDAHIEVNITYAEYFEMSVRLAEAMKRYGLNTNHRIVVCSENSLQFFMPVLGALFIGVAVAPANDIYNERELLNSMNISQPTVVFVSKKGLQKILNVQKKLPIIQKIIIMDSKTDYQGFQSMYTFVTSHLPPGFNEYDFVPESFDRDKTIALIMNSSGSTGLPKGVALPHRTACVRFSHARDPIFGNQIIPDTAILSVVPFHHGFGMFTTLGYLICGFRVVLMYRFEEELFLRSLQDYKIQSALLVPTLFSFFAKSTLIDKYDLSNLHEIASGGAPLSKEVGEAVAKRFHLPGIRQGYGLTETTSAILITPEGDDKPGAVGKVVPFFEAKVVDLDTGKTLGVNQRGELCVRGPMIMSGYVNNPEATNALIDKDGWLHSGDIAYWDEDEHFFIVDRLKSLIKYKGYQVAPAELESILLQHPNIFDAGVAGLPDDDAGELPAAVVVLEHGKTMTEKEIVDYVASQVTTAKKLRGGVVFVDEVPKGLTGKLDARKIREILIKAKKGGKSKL
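Purified P. pyralis luciferase, 10 nM final, with Km-level 10 uM D-luciferin and 10 uM ATP in 50 mM Tris acetate pH 7.5, 10 mM Mg acetate, 0.01% Tween-20, 0.05% BSA; 6-point qHTS titration about 60 µM downward; luminescence read.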
Numbers stand for hits; n = inactive; u = inconclusive; x = no result given; [ ] = dose if it differs, or a comment. An excerpt weighted towards active compounds, which were near 7.3% of everything screened. Calls come from the whole dose curve; as a rule, active = well fitted curve in the direction sought with a large enough effect; inconclusive = small, poorly fitted or top-dose-only effect, or another doubt; inactive = no such curve, though single readings can be large; an effect the other way counts as inactive or inconclusive.

SMILES | Rab9 prom act | SMN2 splice enh | NPC1 promoter act | Luc counter | FLuc counter
O=C(CN1C(=O)CSc2ccc(S(=O)(=O)N3CCCC3)cc21)NCc1ccccc1Cl | x | x | x | x | n
COc1ccc(/C=C/c2nnc(NC(=O)C(C)(C)C)s2)cc1 | n | x | n | x | 8.5µM
COc1ccc(CN=Cc2c(O)[nH]c3ccccc23)cc1 | n | n | n | n | u
CCCCCCCc1ccc(-c2ccc(O)cc2)nc1 | 3.2µM | 14µM | u | n | 19µM
COc1cccc(-c2nc(CS(=O)(=O)CC(=O)NCCc3ccc(Cl)cc3)c(C)o2)c1 | x | n | x | x | n
Cc1c(OCC(F)(F)F)ccnc1CSc1nc2ccccc2[nH]1 | u | n | u | n | 12µM
CC(C)C(C(=O)O)N1C(=O)/C(=C/c2cccn2C)SC1=S (centres undefined) | n | n | n | n | 21µM
COc1ccc(NC(=O)c2c(C)oc3ccc(O)c(CN4CCN(C)CC4)c23)cc1Cl | x | n | x | x | n
O=C(c1ccccc1)c1ccc(Cn2cc(CCCO)nn2)cc1 | n | x | n | x | n
CC(=O)c1ccc(-c2ccc(/C=C(/Sc3n[nH]c(C)n3)C(=O)O)o2)cc1 | n | x | n | x | 6µM
O=C(/C=C/C=C/c1ccccc1)c1ccco1 | n | x | u | x | 3µM
COCCN=c1scc(-c2cccs2)n1/N=C(\C)c1ccco1 | 2.5µM | u | u | n | 9.5µM
COC(=O)C1=C(C)NC(=O)/C1=C\c1cc(C)n(-c2ccccc2F)c1C | n | 25.1µM | n | n | 12µM
Cc1ccc(-c2nc3sccn3c2Nc2ccc(C)c(C)c2)cc1 | x | n | x | x | n
CCOc1ccc(OCC(=O)NCCS(=O)(=O)N2CCN(c3ccc(OC)cc3)CC2)cc1 | x | x | x | x | n
CCc1ccc2oc(C(=O)N(Cc3cccc(Cl)c3)Cc3ccco3)c(C)c2c1 | x | n | x | x | n
O=C(Cc1cccs1)Nc1ccccc1NC(=O)Cc1cccs1 | n | n | n | n | n
COC(=O)C1=C(C)NC(C)=C(C(=O)OCCSc2ccccc2)C1C (centres undefined) | x | n | x | x | x
COc1cc(C(=O)N2CCN(CCc3ccccn3)CC2)cc(OC)c1OC | x | x | x | x | n
Cc1ccc(COC(=O)c2ccc3ccccc3n2)cc1 | n | x | n | x | 15µM
COc1ccc(-c2cc(C(=O)Nc3ccc(C(N)=O)cc3)c3ccccc3n2)cc1 | u | x | u | x | 0.757µM
Cc1ccccc1NC(=O)c1c(NC(=O)C(F)(F)F)sc2c1CCCCC2 | x | n | x | x | 11µM
CC1=NN(c2ccccc2)C(=O)/C1=C\c1sccc1C | n | x | n | x | 7.57µM
Cc1cc(O)cc(O)c1C(=O)OC1(C)C(=O)C=C2C=C(/C=C/C(=O)O)OC=C2C1=O (centres undefined) | x | n | x | n | x
CC(C)Oc1ccc(CNC(=O)Cn2ncn3nc(-c4cccs4)cc3c2=O)cc1 | x | x | x | x | n
SMILES | Rab9 prom act | SMN2 splice enh | NPC1 promoter act | Luc counter | FLuc counter
O=C(NC1CC(=O)N(c2ccc(Cl)cc2)C1)c1cccs1 (centres undefined) | x | x | x | x | n
CCOC(=O)c1cccc(NC(=O)c2ccc3nc(CCc4ccccc4)oc3c2)c1 | x | x | x | x | n
COC(=O)c1cc(OC)c(OC)cc1NC(=O)Nc1ccc(OC)cc1 | n | n | n | n | n
COc1ccc(N2C(=O)c3ccccc3NC23CCCC3)cc1 | 2.5µM | 11µM | 4µM | n | u
CNC(=O)CCc1nc(-c2ccc(C(C)(C)C)cc2)no1 | n | n | u | n | 4.8µM
CCN(CC)c1ccc2cc(C(C)=O)c(=O)oc2c1 | n | n | n | n | u
COc1ccc(S(=O)(=O)NCC(c2ccco2)N2CCOCC2)cc1C (centres undefined) | x | x | x | x | n
CCOC(=O)c1c(C)c(C(=O)NCc2cccnc2)c(C)n1C | n | n | n | n | n
CN(C)c1ccc(/C=N/OC(=O)Nc2ccccc2)cc1 | 0.45µM | x | 0.71µM | x | 1.1µM
Cc1ccc2c(c1)C(c1ccncc1)=NNC(c1ccccc1)=N2 | 2.8µM | x | u | n | 17µM
COc1cc(-c2nc(Cn3nnc(C(=O)Nc4ccccc4C)c3C)c(C)o2)cc(OC)c1OC | x | n | x | x | n
COc1cc2nc(NC(=O)c3ccco3)sc(=O)c2cc1OC | n | x | n | x | n
COc1cccc(/C=C2\SC(=S)N(c3cccnc3)C2=O)c1OC | n | n | n | n | 2.4µM
O=C(Nc1ccc2cccnc2c1)c1ccc(Br)cc1 | n | x | n | x | 19µM
O=C(/C=C/c1ccc[nH]1)c1ccccc1 | u | n | n | n | 12µM
CCOc1ccc2nc(NC(=O)c3ccccc3)sc2c1 | x | 1.26µM | x | x | 0.536µM
COc1ccc(CCNC(=O)c2ccc(SC)cc2OC)cc1 | n | n | n | n | n
CCc1ccc(-c2nc(SCC(=O)N(CC)C3CCS(=O)(=O)C3)n[nH]2)cc1 (centres undefined) | u | x | n | x | 3.4µM
Cc1ccc(C(=O)Nc2cccc(-c3cnc4ccccc4n3)c2)cc1 | n | n | n | n | u
CC12CC[C@@H]3c4ccc(OP(=O)(O)O)cc4CCC3C1CCC2=O (some centres undefined) | x | n[9.22 µM] | x | n[7.66 µM] | x
COc1ccc(-c2cc(COc3ccccc3)on2)cc1 | 4µM | u | u | n | 11µM
O=C(/C=C/c1ccc(Cl)cc1Cl)n1cccn1 | n | n | n | n | 3.8µM
COC(=O)N/N=C/c1cn(Cc2ccccc2Cl)c2ccccc12 | n | n | n | n | n
CC(=O)Nc1ccc(S(=O)(=O)N/N=C/c2ccc(C)s2)cc1 | u | u | n | n | 11µM
N#C/C(=C/c1ccc(N2CCOCC2)o1)c1nc2ccccc2[nH]1 | 1µM | 2µM | 3.5µM | n | 0.54µM
SMILES | Rab9 prom act | SMN2 splice enh | NPC1 promoter act | Luc counter | FLuc counter
O=C(N/N=C/c1ccccc1)NC1CCCCC1 | n | n | n | n | u
C/C(=N\N1C(=O)c2ccccc2NC1c1ccccc1)c1ccccc1O (centres undefined) | 0.63µM | 2.8µM | u | n | n
Cc1ccccc1OCCN1C(=O)C(=O)c2cccc(C)c21 | n | n | n | n | n
O=C(O)[C@@H]1[C@@H](C(=O)Nc2ccccc2)[C@@H]2C=C[C@@H]1O2 | x | n[9.22 µM] | x | n[7.66 µM] | x
O=c1cc(-c2ccccc2)oc2cc(O)cc(O)c12 | x | 4µM | x | n | x
COc1ccc(/C=N/NC(=O)c2cc(-c3ccccc3)nc3ccccc23)cc1O | n | x | n | x | 5.4µM
CSc1ccccc1NC(=O)c1c(Br)cnn1C | n | n | n | n | n
O=C(NCC1CCCO1)C(c1ccncc1)N(Cc1cccs1)C(=O)CN1C(=O)c2ccccc2S1(=O)=O (centres undefined) | n | x | n | n | 13.5µM
COc1ccccc1Nc1nnc(SCC(=O)NC2CCCC2)s1 | n | x | n | x | n
CC(=O)c1c(C)[nH]c(C(=O)OCc2ccccc2)c1C | u | u | u | n | 15.1µM
C/C(=N/NC(=O)c1cccs1)c1cccc(N)c1 | u | x | u | n | 19µM
CN(C)c1ccc(/C=C(\NC(=O)c2ccccc2)C(=O)NCc2cccnc2)cc1 | n | x | n | x | 11µM
COc1ccc(C(=O)N/N=C/c2ccc(SC)cc2)cc1 | n | n | n | n | 6.7µM
CC(=O)c1cnc(Nc2ccccc2)s1 | n | n | n | n | n
Cc1ccc(CCNC(=O)Cn2ncc3c(=O)oc4ccccc4c32)cc1 | x | n | x | x | n

Source: PubChem BioAssay
